# Measurements reported in PubChem BioAssay.
# Active and inactive are the calls of the source. Unless noted, the rule behind the calls is not given here.
# Legend:
# [1] = kinase inhibitors against Plasmodium liver-stage infection, cell-based, known kinase inhibitor set, luminescence, hepatoma host viability (AID 624392); conditions: Plasmodium liver stage in hepatoma cells, luciferase luminescence, concentration not given here; liver cell % of control: measured here: host liver cell viability; parasite % of control: stronger effect = lower value;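 note: infected cells incubated roughly two days before readout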
# [2] = modulators of glucocorticoid suppression of NF-kB, cell-based, luciferase, IL-1B stimulus, dexamethasone (AID 624486); conditions: NF-kB luciferase reporter, IL-1B + dexamethasone, luminescence; percent of negative control (+Dex): actives lie on both sides, concentration not given here; z-score: measured here: IL-1B alone, no Dex;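 for percent of negative control (+Dex): 100% = mean signal of vehicle control wells on the plate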
# [3] = kinase inhibitors altering Pseudomonas killing of worms, whole organism (AID 651566);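 note: tested at 14 µM; sign flipped so higher z means a lower ratio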; conditions: C. elegans killed by P. aeruginosa, survival ratio
# [4] = activators of macrophage pro-inflammatory response, cell-based, murine, luminescence (AID 652131); conditions: murine macrophage pro-inflammatory reporter, stronger effect = higher value
# [5] = biological target: Cellular tumor antigen p53 (Homo sapiens) (UniProt P04637); test: kinase inhibitors altering GFP-p53 stability in HPV16-positive cells, imaging, known kinase inhibitor set, EGFP/DsRed ratio (AID 1053116); conditions: stronger effect = higher value; EGFP object count: measured here: GFP-p53 positive objects count;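 note: cells exposed to compounds for 24 h at 37 °C before reading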
# [6] = IRF3 reporter activation in THP-1 macrophages, cell-based, PMA-stimulated THP-1, luminescence (AID 1053176); conditions: PMA-differentiated THP-1, IRF3 reporter luminescence; stronger effect = higher value
# [7] = survival rescue of mitochondrial mutant cells in low glucose, primary screen, MELAS cybrids, Rieske KO mouse fibroblasts, CellTiter-Glo (AID 1508586;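 active = mean z-score across replicates of 1.96 or higher in either the MELAS or the Rieske mutant cell line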;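 note: z relative to plate mean and SD of compound and empty wells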)
# [8] = MELAS cybrid survival, CellTiter-Glo 48 h, stronger effect = higher value
# [9] = Rieske KO mouse fibroblast survival, CellTiter-Glo 72 h
# Chain of Cellular tumor antigen p53 (Homo sapiens) (P04637 whole entry, looked up): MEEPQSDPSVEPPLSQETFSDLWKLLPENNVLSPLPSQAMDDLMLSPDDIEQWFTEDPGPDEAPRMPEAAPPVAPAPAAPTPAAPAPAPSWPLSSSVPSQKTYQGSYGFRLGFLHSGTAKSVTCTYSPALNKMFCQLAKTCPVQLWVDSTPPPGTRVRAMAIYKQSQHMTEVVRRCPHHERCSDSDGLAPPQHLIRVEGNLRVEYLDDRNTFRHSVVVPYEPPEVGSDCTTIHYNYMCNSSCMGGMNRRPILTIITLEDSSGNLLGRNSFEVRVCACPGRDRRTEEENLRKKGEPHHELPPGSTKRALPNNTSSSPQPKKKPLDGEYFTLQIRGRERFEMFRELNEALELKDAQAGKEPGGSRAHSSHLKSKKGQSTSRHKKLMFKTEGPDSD
SMILES,liver cell % of control [1],parasite % of control [1],percent of negative control (+Dex) [2],z-score [2],z-score [3],z-score [4],EGFP object count [5],EGFP/DsRed ratio [5],fraction signal [6],"z-score [7, 8]","z-score [7, 9]"
O=C(O[C@H]1CN[C@H](C#Cc2cc3ncnc(Nc4ccc(Cc5ccccc5)cc4)c3s2)C1)N1CCOCC1,106%,85.4% (inactive),88% (inactive),-1.34,-0.335 (inactive),0.302 (inactive),5.5,0.104 (inactive),-0.006 (inactive),-0.24 (inactive),-0.218
FC(F)(F)c1cccc(Nc2nccc(-c3cnn4nc(-c5ccccc5)ccc34)n2)c1,97.2%,79.6% (inactive),86.5% (inactive),-0.085,1.3 (inactive),-0.793 (inactive),4.5,0.154 (inactive),-0.0005 (inactive),1.22 (inactive),-0.183
Nc1nccc(C#Cc2cncnc2Nc2ccc(OCc3cccc(F)c3)c(Cl)c2)n1,107%,81.2% (inactive),83.5% (inactive),-0.655,0.82 (inactive),-1.19 (inactive),313,1.99 (active),-0.0105 (inactive),-0.936 (inactive),0.011
CC(C)(CO)CNC(=O)c1ccc2[nH]c(O)c(N=Nc3ccc(S(N)(=O)=O)cc3)c2c1,82.1%,103% (inactive),93% (inactive),-0.01,-1.1 (inactive),-0.381 (inactive),3,0.052 (inactive),-0.004 (inactive),-0.345 (inactive),-0.442
Nc1nc(-c2cccc(Cl)c2)c(-c2ccc3ncccc3n2)s1,156%,115% (inactive),103% (inactive),0.42,-1.02 (inactive),-0.477 (inactive),2.5,0.0471 (inactive),-0.0045 (inactive),0.115 (inactive),-0.0691
O=C1NC(=O)C(c2ccccc2Cl)=C1Nc1cccc(O)c1,91.7%,148% (inactive),88% (inactive),-0.19,-0.34 (inactive),0.132 (inactive),5.5,0.0989 (inactive),-0.003 (inactive),-0.289 (inactive),-0.424
COc1ccc(-c2nn3ncccc3c2-c2ccnc(Nc3cccc(C(F)(F)F)c3)n2)cc1,92.5%,122% (inactive),90.5% (inactive),0.64,0.3 (inactive),0.045 (inactive),4.5,0.0918 (inactive),0.002 (inactive),1.24 (inactive),-0.239
Nc1ncnc2occ(-c3ccc(NC(=O)Nc4cccc(C(F)(F)F)c4)cc3)c12,49.9%,10.9% (inactive),66.5% (active),-3,-0.335 (inactive),-1.22 (inactive),3.5,0.146 (inactive),-0.016 (inactive),-0.197 (inactive),-0.452
CCc1cccc(CC)c1/C=C/c1cncc(C(=O)NC)c1,170%,99.3% (inactive),81% (inactive),-0.295,-0.265 (inactive),0.127 (inactive),4.5,0.156 (inactive),-0.0125 (inactive),1.32 (inactive),-0.269
OCc1ccc(-c2nc(-c3ccc4c(c3)OCO4)c(-c3ccccn3)[nH]2)cc1,108%,115% (inactive),106% (inactive),-0.455,-0.12 (inactive),1.4 (inactive),3.5,0.0782 (inactive),0.0015 (inactive),-0.819 (inactive),-0.0179
CC1=C(C(=O)Nc2cc(Cl)c3[nH]ncc3c2)C(c2ccc(C(F)(F)F)cc2)CC(=O)N1 (stereo not drawn),106%,193% (inactive),73% (inactive),-1.52,-0.22 (inactive),-0.455 (inactive),2,0.126 (inactive),-0.01 (inactive),-0.0142 (inactive),-0.416
O=C1Nc2ccc(-c3cccnc3)cc2/C1=C\c1cc(Br)c(O)c(Br)c1,174%,13.3% (inactive),102% (inactive),-0.125,0.98 (inactive),0.575 (inactive),1.5,0.0182 (inactive),-0.0065 (inactive),-0.192 (inactive),-0.185
CNC(=O)c1cncc(/C=C/c2ccccc2C)c1,170%,27.9% (inactive),108% (inactive),-0.24,0.255 (inactive),0.604 (inactive),4,0.0734 (inactive),0.0395 (inactive),0.836 (inactive),-0.131
COC(=O)Nc1nc2ccc(Oc3cccc(NC(=O)Nc4cc(C(F)(F)F)ccc4F)c3)cc2[nH]1,103%,148% (inactive),104% (inactive),2.25,1.03 (inactive),4.52 (inactive),4,0.18 (inactive),-0.0045 (inactive),-0.76 (inactive),0.691
CN1CCC(n2cnc(-c3ccc(F)cc3)c2-c2ccnc(NCCO)n2)CC1,86.8%,138% (inactive),102% (inactive),1.04,0.4 (inactive),0.387 (inactive),3.5,0.139 (inactive),-0.0015 (inactive),-0.289 (inactive),-0.297
COc1cc(C)c(N(C)C(=O)CN(C)C)cc1Nc1nc(Nc2cccc(F)c2C(N)=O)c2cc[nH]c2n1,71.5%,391% (inactive),110% (inactive),0.76,0.1 (inactive),0.717 (inactive),5,0.2 (inactive),-0.0115 (inactive),3.65 (active),1.35
CC(=O)NCc1cccc(C#Cc2cncnc2Nc2ccc(OCc3cccc(F)c3)c(Cl)c2)c1,86.2%,90.8% (inactive),77% (inactive),-1.32,0.19 (inactive),-0.99 (inactive),5.5,0.157 (inactive),0.004 (inactive),0.0992 (inactive),-0.0459
CCn1cc(-c2ccnc3[nH]ccc23)c(-c2cccc(NC(=O)Nc3ccc(OCc4ccccc4)cc3)c2)n1,76%,95.6% (inactive),93.5% (inactive),0.135,-1.14 (inactive),-1.24 (inactive),6.5,0.11 (inactive),-0.0115 (inactive),0.828 (inactive),0.137
O=C1NC(=O)C(N2CCc3ccccc32)=C1c1ccc(Cl)cc1,86.6%,138% (inactive),74% (inactive),-1.47,-1.35 (inactive),-0.315 (inactive),4,0.106 (inactive),-0.0285 (inactive),-0.729 (inactive),0.357
COc1ccc(-c2cc3c(N)ncnc3o2)cc1,106%,203% (inactive),118% (inactive),2.92,0.775 (inactive),1.8 (inactive),6.5,0.215 (inactive),-0.014 (inactive),1.14 (inactive),0.359
O=S1CCN(Cc2ccc(-c3ccc4ncnc(Nc5ccc(OCc6ccccc6)c(F)c5)c4c3)o2)CC1,81.6%,112% (inactive),77.5% (inactive),-1.04,-0.505 (inactive),0.693 (inactive),2.5,0.0418 (inactive),0.012 (inactive),-0.335 (inactive),-0.276
COc1cc2c(cc1Nc1nc(Nc3cccc(F)c3C(N)=O)c3cc[nH]c3n1)N(C(=O)CN1CCN(C(C)C)CC1)CC2,73.3%,300% (inactive),95.5% (inactive),-0.34,0.095 (inactive),-0.476 (inactive),4.5,0.201 (inactive),0.004 (inactive),-0.91 (inactive),-0.402
NS(=O)(=O)c1ccc(N=Nc2c(O)[nH]c3ccc(Cl)cc23)cc1,91.6%,111% (inactive),112% (inactive),0.905,0.005 (inactive),0.24 (inactive),6.5,0.227 (inactive),0.0005 (inactive),1.43 (inactive),-0.311
